Data taken from PubChem BioAssay AID1159580 (chemical genetic matrix, 2015).
“And” between values parts separate entries of the source, which are not always exact repeats. Equal entries are not always repeated. The whole screen tested about 5,500 compounds, of which about 2,000 (36%) were called active. Roughly 18% stayed inconclusive and do not appear here. Cut-off read from the data, not from the text of the source: active = normalized growth mostly below about 0.91 (no sharp cut-off); inconclusive = no clear call, values can overlap the other calls; inactive = mostly above about 0.92. Some of the results follow.

Assay: chemical genetic growth profiling, strain panel (AID 1159580);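 note: tested at 20 µM; growth read once vehicle control cultures reached saturation at 30 °C; 1 = growth at the plate median or of vehicle wells; lower values mean less growth of the strain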
Conditions: growth OD

Measured: normalized growth

COc1ccc2[nH]cc(CCN)c2c1
inactive: S. cerevisiae deletion strains, locus YJR043C, strain POL32, active compounds read low 1.02 | S. cerevisiae deletion strains, locus YJR075W, strain HOC1, active compounds read low 0.995 and 0.984 | S. cerevisiae deletion strains, locus YKL009W, strain mrt4, active compounds read low 0.94 | S. cerevisiae deletion strains, locus YKL068W, active compounds read low 0.986 | S. cerevisiae deletion strains, locus YKL085W, strain MDH1 (second series), active compounds read low 0.991 | S. cerevisiae deletion strains, locus YKL085W, strain MDH1, active compounds read low 0.991 | S. cerevisiae deletion strains, locus YKL160W, strain elf1, active compounds read low 1 | S. cerevisiae deletion strains, locus YKL190W, strain CNB1, active compounds read low 0.996 | S. cerevisiae deletion strains, locus YKR001C, strain vps1, active compounds read low 0.987 | S. cerevisiae deletion strains, locus YKR026C, strain gcn3, active compounds read low 0.988 | S. cerevisiae deletion strains, locus YKR091W, strain srl3, active compounds read low 0.996 | S. cerevisiae deletion strains, locus YLL001W, strain dnm1, active compounds read low 1 | S. cerevisiae deletion strains, locus YLL026W, active compounds read low 0.997 | S. cerevisiae deletion strains, locus YLL041C, strain sdh2, active compounds read low 0.991 | S. cerevisiae deletion strains, locus YLR027C, strain aat2, active compounds read low 1 | S. cerevisiae deletion strains, locus YLR039C, strain RIC1, active compounds read low 1.03 | S. cerevisiae deletion strains, locus YLR058C, strain SHM2, active compounds read low 0.97 | S. cerevisiae deletion strains, locus YLR102C, strain apc9, active compounds read low 0.982 | S. cerevisiae deletion strains, locus YLR221C, strain rsa3, active compounds read low 0.969 | S. cerevisiae deletion strains, locus YLR258W, strain gsy2, active compounds read low 0.997 | S. cerevisiae deletion strains, locus YLR262C, strain YPT6 (second series), active compounds read low 0.999 | S. cerevisiae deletion strains, locus YLR262C, strain YPT6, active compounds read low 0.989 | S. cerevisiae deletion strains, locus YLR268W, strain sec22, active compounds read low 1.06 | S. cerevisiae deletion strains, locus YLR320W, strain mms22, active compounds read low 0.965 | S. cerevisiae deletion strains, locus YLR330W, strain CHS5, active compounds read low 0.995 | S. cerevisiae deletion strains, locus YLR342W, strain FKS1 (second series), active compounds read low 0.991 | S. cerevisiae deletion strains, locus YLR342W, strain FKS1, active compounds read low 1.01 | S. cerevisiae deletion strains, locus YLR357W, strain rsc2, active compounds read low 0.991 | S. cerevisiae deletion strains, locus YLR370C, strain arc18, active compounds read low 0.994 | S. cerevisiae deletion strains, locus YLR371W, strain rom2, active compounds read low 0.974 | S. cerevisiae deletion strains, locus YLR384C, strain iki3, active compounds read low 0.999 | S. cerevisiae deletion strains, locus YLR418C, strain cdc73, active compounds read low 0.978 | S. cerevisiae deletion strains, locus YML016C, strain PPZ1, active compounds read low 0.984 | S. cerevisiae deletion strains, locus YML032C, strain rad52, active compounds read low 1 | S. cerevisiae deletion strains, locus YML120C, strain ndi1, active compounds read low 1.01 | S. cerevisiae deletion strains, locus YML124C, strain tub3, active compounds read low 0.984 | S. cerevisiae deletion strains, locus YMR058W, strain fet3, active compounds read low 0.988 | S. cerevisiae deletion strains, locus YMR078C, strain ctf18, active compounds read low 0.99 | S. cerevisiae deletion strains, locus YMR125W, strain sto1, active compounds read low 0.992 | S. cerevisiae deletion strains, locus YMR129W, active compounds read low 0.981 | S. cerevisiae deletion strains, locus YMR205C, strain PFK2, active compounds read low 1.02 | S. cerevisiae deletion strains, locus YMR223W, strain ubp8, active compounds read low 0.957 | S. cerevisiae deletion strains, locus YMR231W, strain pep5, active compounds read low 0.994 | S. cerevisiae deletion strains, locus YMR263W, strain SAP30, active compounds read low 0.981 and 0.985 | S. cerevisiae deletion strains, locus YMR307W, strain GAS1, active compounds read low 0.947 | S. cerevisiae deletion strains, locus YNL067W, strain RPL9B, active compounds read low 1.01 | S. cerevisiae deletion strains, locus YNL071W, strain lat1, active compounds read low 1.01 | S. cerevisiae deletion strains, locus YNL128W, strain TEP1, active compounds read low 0.975 | S. cerevisiae deletion strains, locus YNL153C, strain GIM3, active compounds read low 1 | S. cerevisiae deletion strains, locus YNL175C, strain NOP13, active compounds read low 1 | S. cerevisiae deletion strains, locus YNL197C, strain WHI3, active compounds read low 0.99 | S. cerevisiae deletion strains, locus YNL209W, strain ssb2, active compounds read low 1.01 | S. cerevisiae deletion strains, locus YNL224C, strain SQS1, active compounds read low 0.982 | S. cerevisiae deletion strains, locus YNL233W, strain BNI4, active compounds read low 1 | S. cerevisiae deletion strains, locus YNL248C, strain rpa49, active compounds read low 0.972 | S. cerevisiae deletion strains, locus YNL250W, strain rad50, active compounds read low 0.963 | S. cerevisiae deletion strains, locus YNL271C, strain bni1, active compounds read low 0.996 | S. cerevisiae deletion strains, locus YNL298W, strain CLA4, active compounds read low 0.971 | S. cerevisiae deletion strains, locus YNL307C, strain MCK1, active compounds read low 0.989 | S. cerevisiae deletion strains, locus YNL322C, strain KRE1 (second series), active compounds read low 1 | S. cerevisiae deletion strains, locus YNL322C, strain KRE1, active compounds read low 0.991 and 0.992 | S. cerevisiae deletion strains, locus YNR049C, strain mso1, active compounds read low 0.984 | S. cerevisiae deletion strains, locus YNR052C, strain pop2, active compounds read low 0.976 | S. cerevisiae deletion strains, locus YOL006C, strain TOP1, active compounds read low 1.03 | S. cerevisiae deletion strains, locus YOL012C, strain htz1 0.627 | S. cerevisiae deletion strains, locus YOL147C, strain pex11, active compounds read low 0.987 | S. cerevisiae deletion strains, locus YOR001W, strain rrp6, active compounds read low 0.931 | S. cerevisiae deletion strains, locus YOR061W, strain CKA2, active compounds read low 0.965 | S. cerevisiae deletion strains, locus YOR069W, strain VPS5, active compounds read low 0.983 | S. cerevisiae deletion strains, locus YOR070C, strain gyp1, active compounds read low 0.979 | S. cerevisiae deletion strains, locus YOR080W, strain dia2, active compounds read low 0.991 | S. cerevisiae deletion strains, locus YOR083W, strain WHI5 (second series), active compounds read low 0.99 | S. cerevisiae deletion strains, locus YOR083W, strain WHI5, active compounds read low 1.02 | S. cerevisiae deletion strains, locus YOR106W, strain vam3, active compounds read low 1.02 | S. cerevisiae deletion strains, locus YOR136W, strain idh2, active compounds read low 0.998 | S. cerevisiae deletion strains, locus YOR144C, strain elg1, active compounds read low 0.985 | S. cerevisiae deletion strains, locus YOR184W, strain ser1, active compounds read low 1.01 | S. cerevisiae deletion strains, locus YOR265W, strain rbl2, active compounds read low 0.991 | S. cerevisiae deletion strains, locus YOR270C, strain vph1, active compounds read low 0.957 | S. cerevisiae deletion strains, locus YOR290C, strain snf2, active compounds read low 1.01 | S. cerevisiae deletion strains, locus YOR316C, strain cot1, active compounds read low 0.994 | S. cerevisiae deletion strains, locus YPL051W, strain arl3, active compounds read low 1.01 | S. cerevisiae deletion strains, locus YPL055C, strain LGE1, active compounds read low 0.977 | S. cerevisiae deletion strains, locus YPL078C, strain atp4, active compounds read low 1.02 | S. cerevisiae deletion strains, locus YPL106C, strain sse1, active compounds read low 1.01 | S. cerevisiae deletion strains, locus YPL240C, strain hsp82, active compounds read low 0.995 | S. cerevisiae deletion strains, locus YPL241C, strain CIN2, active compounds read low 0.994 and 1.01 | S. cerevisiae deletion strains, locus YPR119W, strain clb2, active compounds read low 0.989 | S. cerevisiae deletion strains, locus YPR141C, strain kar3, active compounds read low 0.976 | S. cerevisiae deletion strains, locus YPR163C, strain tif3, active compounds read low 0.995 | S. cerevisiae deletion strains, locus YPR167C, strain met16, active compounds read low 0.989 | S. cerevisiae deletion strains, strain wtn01, active compounds read low 1.02 | S. cerevisiae strains, strain wild type, active compounds read low 0.984
